# KLK7 zymogen act: proKLK7 zymogen activators, primary screen, biochemical, fluorescence intensity; Kallikrein-7 (Homo sapiens), P49862; purified proKLK7, EDANS-DABCYL substrate fluorescence; 100% is mature enzyme control, 0% vehicle; activation, % at 7 µM; 370,000 compounds, 0.9% hits; AID 652039, 2013;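 active = activation above the mean of all tested compounds plus 3 SD, computed per campaign excluding outliers beyond control limits, cut at about 13% in these data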
# Target sequence (P49862 whole entry, looked up): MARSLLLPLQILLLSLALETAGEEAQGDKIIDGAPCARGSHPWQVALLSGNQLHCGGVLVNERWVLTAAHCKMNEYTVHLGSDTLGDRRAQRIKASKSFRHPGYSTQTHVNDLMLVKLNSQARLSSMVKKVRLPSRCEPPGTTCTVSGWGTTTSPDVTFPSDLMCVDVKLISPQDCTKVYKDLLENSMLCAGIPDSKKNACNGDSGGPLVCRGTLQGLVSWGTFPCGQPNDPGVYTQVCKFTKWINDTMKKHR
# PLC-beta3 inh: human PLC-beta3 inhibitors, primary screen, biochemical, fluorescence | inhibition, % at 12.2 µM | 1-phosphatidylinositol 4,5-bisphosphate phosphodiesterase beta-3 (Homo sapiens), Q01970 | Purified PLC-beta3, fluorogenic substrate | 370,000 compounds, 0.18% hits;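 note: 0% = median of compound wells on plate and 100% = full blocker control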
# ADAM17 inh: ADAM17 inhibitors, primary screen, biochemical, QFRET. Disintegrin and metalloproteinase domain-containing protein 17 (Homo sapiens), P78536. recombinant ADAM17, EDANS/DABCYL FRET peptide cleavage. inhibition, % at 6.95 µM. 370,000 compounds, 0.83% hits. AID 720648, 2013;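 active = inhibition above the mean of compounds lying between control limits plus 3 SD, set per campaign, cut at about 8.5% in these data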;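 note: 0% = DMSO-only wells as the low control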
# ADAM10 inh: human ADAM10 inhibitors, primary screen, biochemical, QFRET, HTS | Disintegrin and metalloproteinase domain-containing protein 10 (Homo sapiens), O14672 | recombinant ADAM10, EDANS/DABCYL FRET peptide cleavage, 3 h | inhibition, % at 7 µM | 370,000 compounds, 0.62% hits | AID 720582, 2013;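 active = inhibition above a per-campaign cutoff equal to the mean of compounds falling between control-based bounds plus 3 SD, cut at about 20% in these data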;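 note: 0% = DMSO wells while the 100% control is not disclosed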
# PLCg1 inh: PLC-gamma1 enzyme inhibitors, primary screen, biochemical, fluorescence, purified enzyme; AID 720700, 2013; 1-phosphatidylinositol 4,5-bisphosphate phosphodiesterase gamma-1 (Homo sapiens), P19174; 370,000 compounds, 0.84% hits; inhibition, % at 12.2 µM; fluorogenic substrate; in the data active = inhibition above about 9.5%
# PLCg1 ctr: PLC-gamma1 enzyme inhibitors, counter-screen for PLC-beta3 inhibitor project, biochemical, fluorescence; shares compounds with PLCg1 inh; purified PLC-gamma1, fluorogenic substrate; inhibition, % at 12.3 µM; 3,300 compounds, 3.1% hits; AID 743258, 2014; in the data active = inhibition above about 9.5%
# PLCbeta3 conf: PLC-beta3 inhibitor confirmation, biochemical, fluorescence, purified enzyme; 3,300 compounds, 1% hits; shares compounds with PLCg1 inh; fluorogenic substrate fluorescence; inhibition, % at 12.3 µM
# * hit, by the source's call; i = inactive; · = no result given. Compounds with a hit are over-represented: about 2.9% of the library has one in this group of screens. Cut-off read from the data, not from the text of the source, unless noted: active = inhibition above about 11%; inactive = the rest.
SMILES,KLK7 zymogen act,PLC-beta3 inh,ADAM17 inh,ADAM10 inh,PLCg1 inh,PLCg1 ctr,PLCbeta3 conf
COC(=O)c1cc(-c2ccc(Br)cc2)n[nH]1,-0.5,2.8,-1.9,4.1,-0.6,·,·
Oc1ccccc1N1CCN(C(=S)NCCc2ccccc2)CC1,-0.5,3.0,2.5,12.2,4.5,·,·
COc1c(Cl)cc(Cl)cc1CNCc1ccccc1,-0.6,10.5,0.8,8.7,10.5*,-7.3,-3.0
COc1ccc(CCNC(=O)CN2C(=O)COc3ccc(S(=O)(=O)N4CCOCC4)cc32)cc1OC,-0.3,-5.2,4.4,9.9,11.3*,-6.6,0.3
CC1Cc2nc(SCC(=O)NCC3CCCO3)n(Cc3ccccc3)c(=O)c2S1 (stereo unspecified),0.0,3.2,0.6,-7.2,9.6*,-0.7,0.5
COc1cc(Cl)cc(C(c2c(C(=O)O)[nH]c3ccccc23)c2c(C(=O)O)[nH]c3ccccc23)c1O,-0.1,-9.1,0.7,-7.8,10.7*,8.2,-12.8
N/C(Cc1ccc(Cl)c(Cl)c1)=N\OC(=O)c1cccs1,0.5,11.5*,3.2,-2.8,9.1,3.1,9.6
O=C(COc1ncnc2ccccc12)NC1CCS(=O)(=O)C1 (stereo unspecified),0.1,-0.6,1.2,4.2,10.2*,-7.5,-1.7
CC(=O)Nc1c([N+](=O)[O-])cc2[nH]c(=O)[nH]c2c1[N+](=O)[O-],3.1,11.5*,3.0,-4.2,12.4*,-7.1,0.0
COc1ccc(NC(=O)COC(=O)C2CC2)cc1S(=O)(=O)N1CCCCC1,0.5,-10.8,-2.2,-7.1,-2.1,·,·
CN(C)C(=O)CSc1nnc(CCN)o1,0.0,4.9,0.6,6.1,12.9*,-5.5,-3.3
COCCCN=Cc1c(C)[nH]n(-c2ccc(Br)cc2Br)c1=O,0.1,0.7,-3.4,5.3,0.1,·,·
O=C(Nc1ccccc1N1CCOCC1)c1ccc(Cl)c(S(=O)(=O)NCc2ccco2)c1,0.8,-2.8,6.0,15.2,9.7*,-3.8,-4.1
CC(=O)NS(=O)(=O)c1ccc(N=NN2CCOCC2)cc1,0.6,11.5*,4.7,14.4,9.8*,-2.4,-0.4
CCOc1ccccc1NC(=O)c1cccc(NC2=NC3CS(=O)(=O)CC3S2)c1 (stereo unspecified),0.0,6.7,6.0,11.4,12.8*,-0.8,1.9
C=CCNC(=O)N1CCCC(C(=O)c2cccc(OC(C)C)c2)C1 (stereo unspecified),-0.1,1.0,6.5,1.5,10.7*,3.3,1.4
CSCC[C@H](NC(=O)OC(C)(C)C)c1nnc(SCc2ccc(F)cc2)o1,0.9,0.5,0.3,7.8,-0.3,·,·
Clc1ccccc1-c1nnc2sc(C3COc4ccccc4O3)nn12 (stereo unspecified),0.5,-4.4,1.0,9.4,10.9*,-5.5,-22.0
Cc1[nH]c(=S)[nH]c(=O)c1Cc1c(O)ccc2ccccc12,-0.1,-17.0,-16.6,-61.3,-15.3,·,·
COc1ccc([C@H]2C[C@@H](O)[C@H](n3cc(COC(=O)c4ccccc4)nn3)CN2Cc2cccs2)cc1,-0.6,1.7,-0.7,-4.6,-0.5,·,·
O=C(Oc1ccc(/C=N/NC(=O)c2ccco2)cc1)c1ccccc1,0.3,3.4,-1.5,6.7,10.2*,2.4,8.2
CCOC(=O)c1cnn(-c2nc(-c3ccccc3F)cs2)c1C(F)(F)F,-0.6,8.5,5.4,7.5,9.8*,-101.7,-96.1
COc1ccc2c(CC(=O)Nc3ccc(OC)c(S(=O)(=O)N4CCOCC4)c3)coc2c1,0.0,-2.4,3.0,2.1,-1.3,·,·
CCCNC(=O)C1(C)CCCN(C(=O)CN2C(=O)c3ccccc3C2=O)C1 (stereo unspecified),-0.2,-6.2,-4.4,-12.0,10.0*,-2.9,0.8
Cc1cc(NC(=O)COC(=O)CNS(=O)(=O)c2c(F)cc(F)cc2Br)no1,-0.6,0.7,-3.5,-19.4,-2.1,·,·
SMILES,KLK7 zymogen act,PLC-beta3 inh,ADAM17 inh,ADAM10 inh,PLCg1 inh,PLCg1 ctr,PLCbeta3 conf
C=C1CC2C=C(NC(C)=O)CC(C1)C2 (stereo unspecified),-0.4,4.1,2.8,-8.3,11.7*,-41.9,-1.0
CCOc1ccc(C(=O)N/N=C/c2cccc3cccnc23)cc1,-0.5,-1.1,2.7,3.3,0.0,·,·
Nc1ncnc2c1ncn2[C@@H]1O[C@H](CCC(=O)NCc2ccccc2)[C@@H](O)[C@H]1O,0.5,0.1,5.5,-7.4,1.2,·,·
CCOC(=O)c1cc2c(=O)n3ccccc3nc2n(Cc2ccco2)c1=NC(=O)c1ccccc1OCC,10.6,i,i,i,-410.8,·,·
O=C(COC(=O)c1cccc(S(=O)(=O)N2CCCCC2)c1)NCc1ccccc1,0.5,-3.4,-5.7,-1.1,-0.8,·,·
COc1cc(C)c(C(=O)Oc2cc(C)c(C(=O)O)c(O)c2)c(O)c1,0.1,-2.1,-0.7,-8.1,-0.8,·,·
Cc1ccc(NC(=O)CSc2nnc(-c3ccc(S(=O)(=O)N4CCCC4)cc3)o2)cc1C,-0.8,2.8,1.6,-6.6,11.9*,-5.1,-4.0
O=C(Nc1nc2ccccc2n1CCN1CCOCC1)c1cn(-c2ccccc2)nc1-c1ccccc1,-0.8,-3.8,-6.4,-11.9,-3.1,·,·
CCC(C)(C)NC(=O)C(c1ccc(OC)cc1)N(C(=O)CCC(=O)Nc1cc(C)on1)C1CC1 (stereo unspecified),0.1,2.3,4.7,2.4,10.7*,-3.3,0.4
O=C(N/N=C/c1ccc(OC(=O)c2cccs2)cc1)c1ccc(F)cc1,0.8,11.3*,3.1,6.3,10.2*,-1.4,4.5
CC1(C)O[C@@H]1COc1c2ccoc2cc2oc(=O)ccc12,1.5,-67.6,-6.4,-17.1,-44.8,·,·
CCOC(=O)NN1C(=O)c2ccccc2NC1c1ccc(N(C)C)cc1 (stereo unspecified),5.7,-289.3,-152.3,-461.6,-271.0,·,·
COC(=O)C1=C(C)N(C)C(C)=C(C(=O)OC)C1c1ccsc1,0.6,-0.8,0.1,10.2,4.4,·,·
Cc1cc(NC(=O)COc2ccccc2C(N)=O)no1,-0.1,4.3,-3.2,-0.5,9.5*,-1.1,3.9
O=C(NCc1cccs1)NC1CCCCC1,-0.1,8.4,5.5,9.1,9.8*,-2.6,2.2
CCCCCCSc1ccc([C@H]2N[C@@](CC(C)C)(C(=O)OC)[C@H]3C(=O)N(CC)C(=O)[C@@H]23)cc1,-0.8,6.3,4.4,0.3,15.5*,-1.4,0.6
